# About 410 targets per protein were measured; listed, in parts, are those with the strongest signals and a random draw of the rest.
# Experiments:
# Test in all cases: glycan array binding signal (z-score within array); higher = stronger binding
# Conditions in all cases: glycan notation: IUPAC condensed, linker removed; mutation: H84T
# Fuc(a1-2)Gal(b1-3)GlcNAc = target: Fuc(a1-2)Gal(b1-3)GlcNAc
# Method in brief: (§1)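 The binding signal is a Z-score computed within each array and averaged over linkers. Arrays of the same protein sequence at different concentrations or buffers were also averaged together. Data originate from 3228 arrays in the Consortium for Functional Glycomics database, kept only where the protein sequence was available.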
# [1] = target: Fuc(a1-2)Gal(b1-3)GlcNAc(b1-2)Man(a1-3)[Fuc(a1-2)Gal(b1-3)GlcNAc(b1-2)Man(a1-6)]Man(b1-4)GlcNAc(b1-4)[Fuc(a1-6)]GlcNAc
# Method in brief: as §1
# [2] = target: Fuc(a1-2)Gal(b1-4)GlcNAc(b1-3)Gal(b1-4)GlcNAc(b1-2)Man(a1-3)[Fuc(a1-2)Gal(b1-4)GlcNAc(b1-3)Gal(b1-4)GlcNAc(b1-2)Man(a1-6)]Man(b1-4)GlcNAc(b1-4)GlcNAc
# Method in brief: as §1
# [3] = target: Fuc(a1-2)Gal(b1-4)[Fuc(a1-3)]GlcNAc(b1-3)[Neu5Ac(a2-6)Gal(b1-4)GlcNAc(b1-6)]Gal(b1-4)Glc
# Method in brief: as §1
# [4] = target: Fuc(a1-2)[GalNAc(a1-3)]Gal(b1-3)GalNAc(b1-3)Gal(a1-4)Gal(b1-4)Glc
# Method in brief: as §1
# Fuc(a1-3)GlcNAc = target: Fuc(a1-3)GlcNAc
# Method in brief: as §1
# Fuc(b1-3)GlcNAc = target: Fuc(b1-3)GlcNAc
# Method in brief: as §1
# [5] = target: Gal(a1-3)Gal(b1-3)[Fuc(a1-4)]GlcNAc(b1-2)Man(a1-3)[Gal(a1-3)Gal(b1-3)[Fuc(a1-4)]GlcNAc(b1-2)Man(a1-6)]Man(b1-4)GlcNAc(b1-4)GlcNAc
# Method in brief: as §1
# [6] = target: Gal(b1-3)GlcNAc(b1-6)GalNAc
# Method in brief: as §1
# [7] = target: Gal(b1-3)[Neu5Ac(a2-6)]GalNAc
# Method in brief: as §1
# [8] = target: Gal(b1-4)GlcNAc(b1-2)[Gal(b1-4)GlcNAc(b1-6)]Man(a1-6)[GlcNAc(b1-4)][Gal(b1-4)GlcNAc(b1-2)Man(a1-3)]Man(b1-4)GlcNAc(b1-4)GlcNAc
# Method in brief: as §1
# [9] = target: Gal(b1-4)GlcNAc(b1-6)Gal(b1-4)GlcNAc
# Method in brief: as §1
# [10] = target: Gal3S(b1-4)[Fuc(a1-3)]GlcNAc6S
# Method in brief: as §1
# [11] = target: GlcNAc(a1-4)Gal(b1-4)GalNAc
# Method in brief: as §1
# [12] = target: GlcNAc(b1-3)Gal(b1-4)GlcNAc(b1-3)Gal(b1-4)GlcNAc(b1-3)Gal(b1-4)GlcNAc(b1-2)Man(a1-3)[GlcNAc(b1-3)Gal(b1-4)GlcNAc(b1-3)Gal(b1-4)GlcNAc(b1-3)Gal(b1-4)GlcNAc(b1-2)Man(a1-6)]Man(b1-4)GlcNAc(b1-4)[Fuc(a1-6)]GlcNAc
# Method in brief: as §1
# [13] = target: GlcNAc6S(b1-3)Gal(b1-4)GlcNAc
# Method in brief: as §1
# Kdn(a2-3)Gal(b1-4)GlcNAc = target: Kdn(a2-3)Gal(b1-4)GlcNAc
# Method in brief: as §1
# [14] = target: Man(a1-2)Man(a1-2)Man(a1-6)[Man(a1-3)]Man
# Method in brief: as §1
# [15] = target: Man(a1-2)Man(a1-3)[Man(a1-2)Man(a1-6)]Man
# Method in brief: as §1
# [16] = target: Man(a1-2)Man(a1-3)[Man(a1-2)Man(a1-6)]Man(a1-6)[Man(a1-2)Man(a1-2)Man(a1-3)]Man
# Method in brief: as §1
# [17] = target: Man(a1-2)Man(a1-3)[Man(a1-2)Man(a1-6)]Man(a1-6)[Man(a1-2)Man(a1-2)Man(a1-3)]Man(b1-4)GlcNAc(b1-4)GlcNAc
# Method in brief: as §1
# [18] = target: Man(a1-2)Man(a1-3)[Man(a1-6)]Man(a1-6)[Man(a1-2)Man(a1-3)]Man(b1-4)GlcNAc(b1-4)GlcNAc
# Method in brief: as §1
# [19] = target: Man(a1-2)Man(a1-6)[Man(a1-3)]Man(a1-6)[Man(a1-2)Man(a1-2)Man(a1-3)]Man
# Method in brief: as §1
# [20] = target: Man(a1-2)Man(a1-6)[Man(a1-3)]Man(a1-6)[Man(a1-2)Man(a1-2)Man(a1-3)]Man(b1-4)GlcNAc(b1-4)GlcNAc
# Method in brief: as §1
# Man(a1-3)[Man(a1-6)]Man = target: Man(a1-3)[Man(a1-6)]Man
# Method in brief: as §1
# [21] = target: Man(a1-3)[Man(a1-6)]Man(a1-6)[Man(a1-2)Man(a1-3)]Man(b1-4)GlcNAc(b1-4)GlcNAc
# Method in brief: as §1
# [22] = target: Man(a1-3)[Man(a1-6)]Man(a1-6)[Man(a1-3)]Man(b1-4)GlcNAc(b1-4)GlcNAc
# Method in brief: as §1
# [23] = target: Man(a1-3)[Man(a1-6)]Man(b1-4)GlcNAc(b1-4)GlcNAc
# Method in brief: as §1
# [24] = target: Man(a1-3)[Man(a1-6)]Man(b1-4)GlcNAc(b1-4)[Fuc(a1-6)]GlcNAc
# Method in brief: as §1
# Neu5Ac(a2-3)Gal = target: Neu5Ac(a2-3)Gal
# Method in brief: as §1
binder,measurement,setting,value
Banana lectin (Musa acuminata) (protein) MNGAIKVGAWGGNGGSAFDMGPAYRIISVKIFSGDVVDGVDVTFTYYGKTETRHYGGSGGTPHEIVLQEGEYLVGMAGEVANYTGAVVLGKLGFSTNKKAYGPFGNTGGTPFSLPIAAGKISGFFGRGGKFLDAIGVYLEPLEHHHHHH,glycan array binding signal (z-score),Fuc(a1-2)Gal(b1-3)GlcNAc,-0.164
same,glycan array binding signal (z-score),[1],-0.026
same,glycan array binding signal (z-score),[2],-0.09
same,glycan array binding signal (z-score),[3],-0.193
same,glycan array binding signal (z-score),[4],-0.165
same,glycan array binding signal (z-score),Fuc(a1-3)GlcNAc,-0.218
same,glycan array binding signal (z-score),Fuc(b1-3)GlcNAc,-0.189
same,glycan array binding signal (z-score),[5],0.562
same,glycan array binding signal (z-score),[6],-0.155
same,glycan array binding signal (z-score),[7],-0.154
same,glycan array binding signal (z-score),[8],-0.098
same,glycan array binding signal (z-score),[9],-0.206
same,glycan array binding signal (z-score),[10],-0.177
same,glycan array binding signal (z-score),[11],-0.184
same,glycan array binding signal (z-score),[12],-0.082
same,glycan array binding signal (z-score),[13],-0.199
same,glycan array binding signal (z-score),Kdn(a2-3)Gal(b1-4)GlcNAc,-0.189
same,glycan array binding signal (z-score),[14],8.2
same,glycan array binding signal (z-score),[15],2.21
same,glycan array binding signal (z-score),[16],7.07
same,glycan array binding signal (z-score),[17],5.46
same,glycan array binding signal (z-score),[18],4.86
same,glycan array binding signal (z-score),[19],5.72
same,glycan array binding signal (z-score),[20],10.1
same,glycan array binding signal (z-score),Man(a1-3)[Man(a1-6)]Man,6.01
same,glycan array binding signal (z-score),[21],11.3
same,glycan array binding signal (z-score),[22],5.96
same,glycan array binding signal (z-score),[23],4.6
same,glycan array binding signal (z-score),[24],1.98
same,glycan array binding signal (z-score),Neu5Ac(a2-3)Gal,-0.212

# From the supplement of paper PMC8728848
